The inhibition is the change of the read-out against control, counted positive when it falls.

“And” between values parts separate entries of the source, which are not always exact repeats. Identical values can stand only once. Among all 640,000 compounds or so, about 9,300 (1.5%) were called active. For the sample, actives were picked, then their nearest neighbours and some compounds at random. Unmarked numbers belong to inactive results. No stated cut-off is given here; in the data, active means inhibition above about 32%; inactive means the rest.

The assay is described as follows: TEAD-YAP interaction inhibition, primary screen, TEAD-YAP interaction inhibitor project, luminescence, HEK-TIYL cells (AID 1259422).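 Further: 0% = median of test compound wells and 100% = reference inhibitor wells.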 The note with it: TEAD-Gal4/YAP UAS-luciferase luminescence, at 9.12 µM, active compounds read high.
For `C=CCNC(=O)C1CCCN(S(=O)(=O)c2ccc(F)cc2)C1` (centres undefined), the inhibition is 1.52%. With `CC(=O)Nc1ccc(NC(=O)c2sc3nc4c(cc3c2N)CCCCCC4)cc1`, the inhibition is -8.57%. As to `CCOc1ccc(/C=N/NC(=O)c2cc(C(C)(C)C)[nH]n2)c(O)c1`, the inhibition was 59.8% (active). With `CCOC(=O)C1=C(c2ccccc2)N=c2s/c(=C\c3ccc4c(c3)OCO4)c(=O)n2C1c1ccc(OC)c(OC)c1` (centres undefined), the inhibition is 6.04%. The same measure for `CCCCOC(=O)C(C)Oc1ccc2c(=O)c(-c3ccc(Cl)cc3)coc2c1` (centres undefined): -32.8%. For the compound `Nc1c(C(=O)NCc2ccccc2)nnn1Cc1cccc(Cl)c1`, the inhibition was 37% (active). For the compound `COc1ccc(/C=N/Nc2ncnc3nc[nH]c23)cc1OC`, the inhibition is -5.99%.

In the case of `O=C(Nc1cccc(Br)c1)c1ccccc1[N+](=O)[O-]`, the inhibition was -3.71%. Consider `O=C(NNc1ccc([N+](=O)[O-])cc1[N+](=O)[O-])c1cc2ccccc2cc1O`, for which the inhibition was 8.71%. Take `c1ccc(OCCn2ncc3c(N4CCCC4)ncnc32)cc1`: the inhibition is 81% (active). Consider `Cc1ccc2[nH]c3c(c2c1)CCCC3NCc1ccccc1` (centres undefined), for which the inhibition is 53.6% (active). As to `Cc1ccnc(NC(c2ccc(O)cc2)c2ccc3ccc(C)nc3c2O)c1` (centres undefined), the inhibition is -16.1%. The same measure for `COc1cccc(/C=C(\C#N)c2nn(CCO)c(N)c2C#N)c1OCc1ccc(Cl)cc1Cl`: 2.5%.

With `CCOC1=C/C(=C/c2c(N)n3nc(C(C)C)sc3nc2=O)C=CC1=O`, the inhibition is 9.9%. For `CCOC(=O)c1c(-c2ccc(Br)cc2)csc1NC(=O)COC`, the inhibition is -10.8%.

Take `COCc1ccc(-c2ccc(OC3CCN(c4ncnc5nc[nH]c45)CC3)cc2)cc1`: the inhibition was -7.79%. With `O=C(Nc1nc(-c2ccc(F)cc2)cs1)c1ccc([N+](=O)[O-])cc1`, the inhibition is 6.37%. As for `Cc1cc(N2CCCC2)nc(Nc2ccc(NC(=O)c3c(F)cccc3Cl)cc2)n1`, the inhibition is 42% (active).

For the compound `O=C1CSC(c2ccc(F)c(F)c2)N1c1ccc(Br)cc1` (centres undefined), the inhibition is -4.77%. Turning to `COc1ccc(CNc2nc(-c3ccccc3)nc3c2ncn3C(C)C)cc1`, the inhibition was -3.1%.

Take `c1ccc(Cn2cc(-c3cnn4c(NCCCN5CCOCC5)ccnc34)cn2)cc1`: the inhibition was -1.52%.

For `CC(=O)c1ccc(NC(=O)c2sc3nc4n(c(=O)c3c2C)CCCCC4)cc1`, the inhibition was -3.85%.

In the case of `c1cncc(Nc2nccc(Nc3ccc(N4CCOCC4)cc3)n2)c1`, the inhibition is 2.14%. Then `CCOc1cccc(NC(=O)c2ccc(F)c(S(=O)(=O)N(CC)c3cccc(C)c3)c2)c1`, with -0.19%; and `Cc1ccc(/C=C/C(=O)N2CCN(c3ccc([N+](=O)[O-])cc3)CC2)cc1`, with 2.02%. In the case of `CCN1CCN(CC(=O)NCc2ccccc2Cl)C(=O)C1=O`, the inhibition was 2.39%.

On to `COc1ccc(C2CC(C(F)(F)F)n3ncc(C(=O)NCc4cccs4)c3N2)cc1OC` (centres undefined), for which the inhibition was -29.4%. As to `CCOc1ccc(-c2cn(-c3ccc(OC)cc3)c(SCC(=O)Nc3ccccc3C)n2)cc1`, the inhibition was -24.2%. The same measure for `CC(C)n1cnc2c(NCc3nc4ccccc4[nH]3)nc(Cl)nc21`: 61.8% (active); for `Nc1nc(SC(c2ccccc2)c2ccccc2)nc2sc3c(c12)CCCC3`: 5.46%. The same measure for `COc1ccc(CNCc2cc(-c3ccccc3)cn3nnnc23)cc1`: 16%; for `O=S(=O)(Nc1cccc2cccnc12)c1ccc(S(=O)(=O)N2CCCCC2)cc1`: 23.6%. Then `CC(C)CCNC(=O)C1CC(=O)N(C2CCCCC2)C1` (centres undefined), with 1.78%; and `Nc1cc(Oc2ccc3ccccc3c2)c(Cl)cc1[N+](=O)[O-]`, with 2.07%; and `NC1=NC(=Nc2cc(Cl)cc(Cl)c2)c2ccccc21`, with -2.03%. In the case of `CNC(=O)c1cc(F)ccc1Nc1cc(Nc2ccc3c(c2)CCC(=O)N3)ncc1C(F)(F)F`, the inhibition is 78.9% (active). Turning to `O=C(Cc1ccc(Cl)c(Cl)c1)N1CCC(O)(c2ccccn2)CC1`, the inhibition is 0.43%. For the compound `COc1cccc2cc(-c3nc(-c4ccc(C)cc4C)cs3)c(=O)oc12`, the inhibition is 1.78%.

On to `COc1ccc(OC)c(/C=N/NC(=O)COc2ccc(Br)cc2)c1`, for which the inhibition is -1.77%. As for `Oc1c(C(c2ccc(F)cc2)N2CCOCC2)sc2ncnn12` (centres undefined), the inhibition was -3.52%. Regarding `CCCCC(=O)NC(c1ccco1)c1ccc2cccnc2c1O` (centres undefined), the inhibition is 26.7%.

Turning to `CCCNC(=O)Cn1c(=O)oc2cc(Cl)ccc21`, the inhibition was 1.41%. `Cc1cc(C(=O)N/N=C/c2ccc(Br)c([N+](=O)[O-])c2)n[nH]1`: the inhibition is 6.76%. For `O=C(NCCc1ccccc1)c1csc(Nc2ccccc2)n1`, the inhibition is -24.6%. The same measure for `O=C(NCCOc1ccccc1)c1cnc(NCCCN2CCCC2=O)s1`: -45.5%; for `COC(=O)/C=C1/C(=O)Nc2ccccc21`: 63.4% (active).

Regarding `Cc1ncccc1-c1ncn(-c2ccc(Nc3nccc(-c4cc(F)cc(N5CCOCC5)c4)n3)cc2)n1`, the inhibition is -3.6%. Turning to `COc1ccc(/C=C2/C(=N)N3C(=NC2=O)SN=C3S(=O)(=O)C(C)C)cc1OC`, the inhibition was -1.31%. As to `CC[C@H]1CN2CCc3cc(OC)c(OC)cc3[C@@H]2C[C@@H]1C[C@H]1NCCc2cc(OC)c(OC)cc21`, the inhibition was 99.4% (active) and 101% (active). For `CCOC(=O)c1sc2ncn(CC(=O)Nc3cccc(C(F)(F)F)c3)c(=O)c2c1C`, the inhibition is 0.34%. With `COc1ccc(C2CC(=O)C3=C(C2)Nc2ccccc2NC3c2cc3c(cc2[N+](=O)[O-])OCO3)cc1` (centres undefined), the inhibition is -38.4%. Consider `C=Cc1ccc(Cn2c(C(=O)O)c(CNCc3ccccc3OC)c3ccccc32)cc1`, for which the inhibition was 14.2%. Then `CCc1nc2nonc2c2nc3ccccc3n12`, with -7.01%; and `O=C(O)CC1SC(=Nc2ccccc2)NC1=O` (centres undefined), with 4.55%. Regarding `CCSCCOC(=O)C1=C(C)NC2=C(C(=O)CC(c3cccs3)C2)C1c1ccsc1` (centres undefined), the inhibition is 1.93%. Turning to `O=C(O)CCn1c(-c2ccccc2)csc1=Nc1ccccc1`, the inhibition is -48.6%. For the compound `CCC(C)n1c(N(C)Cc2ccccc2)nc2c1c(=O)[nH]c(=O)n2C` (centres undefined), the inhibition is 49.9% (active). With `COCCNc1nc(-c2ccc(C)cc2)ccc1C(=O)N1CCN(C)CC1`, the inhibition is -12%. The same measure for `O=C1c2ccccc2S(=O)(=O)N1c1ccc(Cl)cc1Cl`: 6.48%; for `CN1CCN(c2ccc(-c3nc4ccc(C(=O)NCc5ccccc5)cc4s3)cc2)CC1`: 3.92%.

Regarding `COc1cccc(/C=N/N=C2/NC(=O)CS2)c1O`, the inhibition is 58.3% (active). Consider `CC(CCc1ccco1)NC(=O)C1CCN(c2nc3ccccc3n2C)CC1` (centres undefined), for which the inhibition is 9.58%. `CN(c1nc(N)ncc1[N+](=O)[O-])C1CCCCC1`: the inhibition is 33.8% (active). As to `CCOc1ccc(-n2cc(-c3ccccc3)c3c(N4CCCC(C)C4)ncnc32)cc1` (centres undefined), the inhibition is -7.09%. With `CC(C)=NOC(=O)CCS(=O)(=O)c1nc(-c2cccs2)cc(C(F)(F)F)n1`, the inhibition was -33.7%. Turning to `Cc1cccc(N2CCN(C(=O)c3cccc(N4C(=O)C(C)CS4(=O)=O)c3)CC2)c1` (centres undefined), the inhibition is -2.6%. Turning to `N#Cc1ccc(-c2csc(NC(=O)c3cc([N+](=O)[O-])ccc3Cl)n2)cc1`, the inhibition is 14%.

As for `Cc1ccc2nc(-c3ccc(Br)cc3)cn2c1`, the inhibition was 75.2% (active). For `COc1ccc(CCNC(=O)CCn2c(SCc3cccc(Cl)c3)nc3ccccc3c2=O)cc1OC`, the inhibition was -6.64%. Consider `CC(C)n1c(C2COc3ccccc3O2)nc2ncc(-c3ccncc3)cc21` (centres undefined), for which the inhibition is 33% (active).

With `CCCCn1c(N)c(N2CCOCC2)c(=O)[nH]c1=O`, the inhibition is 2.71%. In the case of `Cc1nn(C)c(C)c1-c1cncc(C(=O)NCc2cccc(C(F)(F)F)c2)c1`, the inhibition was -3.32%.

As to `CCOc1ccc(-c2nc(-c3cccc([N+](=O)[O-])c3)no2)cc1`, the inhibition is -19.3%.

As for `CCS(=O)(=O)c1cc([N+](=O)[O-])c(Sc2ccccc2N)s1`, the inhibition is 75.8% (active). For `COc1cccc(C(=O)NC(=S)Nc2cccc(C(=O)O)c2)c1`, the inhibition was 30.7%. Then `CCN=C1SC(CC(=O)Nc2ccccc2SC)C(=O)N1CC` (centres undefined), with -3.27%; and `CC(Cc1ccco1)NC(=O)Nc1ccc2c(c1)OCO2` (centres undefined), with -9.4%.

For `COc1cc(OC)cc(C(=O)N/N=C(\C)CC(=O)NC2CCCCCCC2)c1`, the inhibition is 54.5% (active). Consider `N#Cc1ccc(-c2cccs2)nc1SCc1ccc(Br)cc1`, for which the inhibition is -20.2%.

On to `COc1ccccc1OCC(=O)Nc1ncc(Cc2cccc(C)c2)s1`, for which the inhibition was 3.43%. With `CCOc1ccc(NC(=O)C2=C(C)NC(=O)NC2c2ccc(Cl)cc2)cc1` (centres undefined), the inhibition was 11%.

With `O=C(Nc1ccc2c3c(cccc13)CC2)c1cc([N+](=O)[O-])cc([N+](=O)[O-])c1`, the inhibition is -9.02%. Regarding `COc1ccc(NC(=O)/C(=C\c2ccc3c(c2)OCO3)NC(=O)c2ccccc2Cl)c(OC)c1`, the inhibition is 21.2%. Consider `COc1cccc(/C=N/NC(=O)c2cc(O)cc(O)c2)c1O`, for which the inhibition was 20.7%.

For `O=C(O)CCCCCN1C(=O)/C(=C\c2cccs2)SC1=S`, the inhibition is 28.4%. `COC(=O)c1nnn(CC(=O)Nc2ccc3c(c2)OCCO3)c1C(=O)OC`: the inhibition was 9.22%. For `CCOC(=O)COc1ccc2cc(-c3nc4ccccc4s3)c(=O)oc2c1`, the inhibition was -4.53%.

Consider `COc1cc(/C=C2/SC(=S)N(CC(=O)O)C2=O)cc2c1OCO2`, for which the inhibition was 2.97%.

For the compound `CCN(C(=O)C1CCC1)c1nnc(-c2ccc(OC)cc2)s1`, the inhibition was -89.3%. The same measure for `Clc1cc2nc3[nH]c4ccccc4c3nc2cc1Cl`: -25.4%; for `CC(=O)NC1=NN(C(C)=O)C(C)(c2ccc(C)cc2)S1` (centres undefined): 10.1%. `Cc1cccc(N2CCN(C(=O)Cn3ncc4c(=O)oc5ccccc5c43)CC2)c1C`: the inhibition was 63% (active). For `O=C1CCCN1CCCNc1nc(Nc2ccncn2)nc2c1ncn2-c1ccsc1`, the inhibition is 50.5% (active). `O=C(Nc1ccc2c(c1)CN(C1CCOCC1)CC2)c1ccc(C(F)(F)F)cc1`: the inhibition is 17.5%.

The values above are taken from PubChem BioAssay AID1259422 (The Scripps Research Institute Molecular Screening Center, 2018).
